The source made the active and inactive calls. Unless noted, how the calls were made is not given here.

Experiment [1] in a line: compound effects on lung adenocarcinoma cell viability – A549, calcein-AM fluorescence, 48 h, basal, profiling panel (AID 1162). Further: test concentration not given here. The conditions noted are these: higher = more signal.
A short description of experiment [2]: compound effects on differentiated 3T3-L1 adipocyte viability – cell-based, 3T3-L1 adipocytes, calcein-AM fluorescence, 48 h, basal, profiling panel (AID 1163). Further: test concentration not given here. Particulars: 3T3-L1 adipocytes viability, higher = more signal.
A short description of experiment [3]: compound effects on hepatocellular carcinoma cell viability – HepG2, calcein-AM fluorescence, 48 h, basal, profiling panel (AID 1164). Further: test concentration not given here. Particulars: higher = more signal.
Experiment [4] is described as follows: compound effects on multiple myeloma cell viability – MM1S, calcein-AM fluorescence, 48 h, basal, profiling panel (AID 1165).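 Further: viability of MM1S multiple myeloma cells under basal unstimulated conditions; test concentration not given here.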 Particulars: higher = more signal.
Experiment [5] in a line: calcein-AM signal in unstimulated myeloma cells – cell-based, calcein-AM fluorescence, 48 h, PK04 Diversity Set, profiling panel (AID 1166).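 Further: cells grown under basal conditions without added stimulus; test concentration not given here.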 The conditions noted are these: RPMI8226 myeloma viability, higher = more signal.
Experiment [6] in a line: JC-1 mitochondrial signal, unstimulated HepG2 cells – cell-based, JC-1 fluorescence, 24 h, 100 nL compound, profiling panel (AID 1167). Further: test concentration not given here. Particulars: HepG2 mitochondrial potential, higher = more signal.
Experiment [7] in a line: JC-1 mitochondrial signal, unstimulated adipocytes – cell-based, JC-1 fluorescence, 3T3-L1 adipocytes, 24 h, 100 nL compound, profiling panel (AID 1168). Further: test concentration not given here. Particulars: JC-1 mitochondrial fluorescence, higher = more signal, called active from +8 up or from −8 down.
Experiment [8] in a line: JC-1 mitochondrial signal, unstimulated myeloma cells – cell-based, JC-1 fluorescence, RPMI8226, 24 h, 100 nL compound, profiling panel (AID 1169). Further: test concentration not given here. The conditions noted are these: JC-1 mitochondrial potential fluorescence, higher = more signal.
The nature of experiment [9]: JC-1 mitochondrial signal, unstimulated MM1S myeloma – cell-based, JC-1 fluorescence, 24 h, 100 nL compound, profiling panel (AID 1170). Further: test concentration not given here. Particulars: MM1S mitochondrial potential, higher = more signal.
The nature of experiment [10]: resazurin metabolic signal in A549 cells – cell-based, resazurin fluorescence, 24 h, PK04 Diversity Set, profiling panel (AID 1171). Further: test concentration not given here. Particulars: A549 viability, higher = more signal, called active from +8 up or from −8 down.
The nature of experiment [11]: resazurin metabolic signal in HepG2 cells – cell-based, resazurin fluorescence, 24 h, PK04 Diversity Set, profiling panel (AID 1172). Further: test concentration not given here. Particulars: HepG2 viability, higher = more signal.
The nature of experiment [12]: budding yeast growth changes without added modifier – OD600, strain BY4716, 24 h, basal condition, primary screen (AID 1173). The conditions noted are these: S. cerevisiae BY4716 growth, OD600, 24 h; higher = more signal, called active from +8 up or from −8 down.
The nature of experiment [13]: viability profiling in MM1S myeloma cells – cell-based, resazurin fluorescence, basal, 24 h, PK04 Diversity Set, profiling panel (AID 1174). Further: test concentration not given here. Particulars: higher = more signal, called active from +8 up or from −8 down.
Experiment [14] addresses Dihydroorotate dehydrogenase (quinone), mitochondrial (Plasmodium falciparum (isolate 3D7)) (UniProt Q08210). Put plainly: inhibition of P. falciparum DHODH – biochemical, C-terminal His tag, absorbance 600 nm, primary screen (AID 1175).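 Further: recombinant parasite enzyme with a five histidine tag at its C terminus; test concentration not given here.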 Particulars: PfDHODH enzyme, DCIP absorbance 600 nm; higher = more signal, called active from +8 up or from −8 down.
A short description of experiment [15]: inhibition of PAO1 biofilm formation – strain PAO1, LB-PBS medium, absorbance 600 nm, primary screen (AID 1176). Further: test concentration not given here. Particulars: P. aeruginosa PAO1 growth/biofilm, A600, 12 h; higher = more signal.
Experiment [16] can be described thus: growth modulation of vineyard yeast isolate – strain RM11-1a, OD600, basal, 24 h, primary screen (AID 1177).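 Further: cultures grown under basal conditions with no added stressor; test concentration not given here.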 The conditions noted are these: S. cerevisiae RM11-1a growth, OD600, 24 h; higher = more signal, called active from +8 up or from −8 down.
Experiment [17] in a line: growth of efflux-deficient E. coli DRC39 – strain DRC39, OD650, 24 h, E. coli filamentation inducers, primary screen (AID 1178).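 Further: growth measured as culture turbidity by optical density at 650 nm; test concentration not given here.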 Particulars: E. coli DRC39 acrAB, higher = more signal, called active from +8 up or from −8 down.
Experiment [18] is described as follows: growth of efflux-deficient E. coli DRC39 – strain DRC39, OD650, 48 h, E. coli filamentation inducers, primary screen (AID 1179).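 Further: screen aims at cell division blockers that make cells filament.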 The conditions noted are these: E. coli DRC39 delta-acrAB growth, higher = more signal, called active from +8 up or from −8 down.
Experiment [19] is described as follows: viability profiling in RPMI8226 myeloma cells – cell-based, resazurin fluorescence, basal, 24 h, PK04 Diversity Set, profiling panel (AID 1180).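 Further: RPMI8826 multiple myeloma cell line at 5000 cells per well; test concentration not given here.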 The conditions noted are these: higher = more signal.
Experiment [20] deals with E3 ubiquitin-protein ligase XIAP (Homo sapiens) (UniProt P98170). Put plainly: small molecules binding XIAP protein – biophysical, small-molecule microarray, fluorescence 635 nm, primary screen (AID 1181).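 Further: score merges 667 nm emission and signal to noise over triplicate slides.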 The conditions noted are these: higher = more signal.
E3 ubiquitin-protein ligase XIAP (Homo sapiens), sequence (P98170 whole entry, looked up): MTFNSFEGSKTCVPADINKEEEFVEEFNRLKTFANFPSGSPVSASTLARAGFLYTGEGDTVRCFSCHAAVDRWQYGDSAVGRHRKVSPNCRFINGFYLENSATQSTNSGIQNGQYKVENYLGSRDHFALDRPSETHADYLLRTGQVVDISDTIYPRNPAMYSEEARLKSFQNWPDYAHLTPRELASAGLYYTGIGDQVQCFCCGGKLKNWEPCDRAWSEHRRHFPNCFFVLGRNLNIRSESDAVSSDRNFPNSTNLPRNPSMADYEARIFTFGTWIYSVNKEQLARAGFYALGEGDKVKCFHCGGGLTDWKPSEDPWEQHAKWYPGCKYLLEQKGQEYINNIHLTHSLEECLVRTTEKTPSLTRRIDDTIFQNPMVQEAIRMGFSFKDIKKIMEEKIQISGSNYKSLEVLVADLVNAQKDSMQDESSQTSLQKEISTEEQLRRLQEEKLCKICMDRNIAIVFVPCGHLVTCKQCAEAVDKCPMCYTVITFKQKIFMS

Dihydroorotate dehydrogenase (quinone), mitochondrial (Plasmodium falciparum (isolate 3D7)), sequence (Q08210 whole entry, looked up): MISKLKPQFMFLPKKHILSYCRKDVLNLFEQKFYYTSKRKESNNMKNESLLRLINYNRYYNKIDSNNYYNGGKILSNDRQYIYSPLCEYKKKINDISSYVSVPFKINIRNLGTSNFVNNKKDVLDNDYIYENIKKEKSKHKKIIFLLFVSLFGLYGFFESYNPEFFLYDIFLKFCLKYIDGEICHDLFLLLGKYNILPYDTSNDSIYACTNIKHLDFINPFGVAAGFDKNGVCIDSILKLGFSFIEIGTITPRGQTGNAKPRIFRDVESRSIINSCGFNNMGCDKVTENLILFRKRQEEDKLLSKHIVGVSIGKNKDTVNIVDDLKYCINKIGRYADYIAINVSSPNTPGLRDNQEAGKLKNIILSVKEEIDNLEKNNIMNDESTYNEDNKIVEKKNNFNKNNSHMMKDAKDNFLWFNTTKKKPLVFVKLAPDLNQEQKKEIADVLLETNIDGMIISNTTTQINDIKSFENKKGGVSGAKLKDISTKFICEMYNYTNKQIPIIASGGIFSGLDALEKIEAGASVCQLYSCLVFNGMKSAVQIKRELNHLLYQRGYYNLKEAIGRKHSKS

Regarding `CCOC(=O)CCN1C(=O)[C@H]2[C@@H]3C(=CC[C@H]2C1=O)C(=O)[C@H]1O[C@H]1[C@H]3O`, the z-score is 0.762 in experiment [1]; 0.453 in [2]; -0.564 in experiment [3]; -3.19 in experiment [4]; -3.72 in experiment [5]; -1.23 in [6]. The z-score in [7] was 0.501 (inactive); in [8], -1.1; in experiment [9], -2.74; in [10], -0.899 (inactive); in experiment [11], -0.423; in experiment [12] it was -0.894 (inactive). The z-score in experiment [13] is -5.48 (inactive); in experiment [15], 0.0335 (inactive); in [16], -0.548 (inactive); in experiment [17], -0.254 (inactive); in [18], 0.322 (inactive); in experiment [19] it was -2.2. The composite z-score in experiment [14] is -0.369 (inactive); in [20], -0.0812.

As for `CC(C)CON=C1C[C@@H](O)[C@@H](O)[C@@H]2[C@@H]3C(=O)N(c4ccc(F)cc4F)C(=O)[C@@H]3CC[C@@H]12`, the z-score in experiment [1] was -0.793; in experiment [2], 0.44; in experiment [3] it was -0.464; in experiment [4], -0.102; in experiment [5], -0.587; in [6], 1.31. For the same compound, the z-score was -0.4 (inactive) in experiment [7]; -0.648 in experiment [8]; -0.425 in [9]; 0.491 (inactive) in [10]; 0.372 in experiment [11]; -1.98 (inactive) in experiment [12]. For the same compound, the z-score in experiment [13] is 0.88 (inactive); in [15], -0.27 (inactive); in experiment [16], -1.22 (inactive); in experiment [17], 1.01 (inactive); in [18], 0.15 (inactive); in [19], -0.226. Also, the composite z-score in experiment [14] was -2.1 (inactive); in experiment [20], -0.0296.

`O=C1C[C@@H](O)[C@@H](O)[C@@H]2[C@@H]3C(=O)N(c4ccc(F)cc4F)C(=O)[C@@H]3CC[C@H]12`: the z-score is -0.529 in [1]; 1.42 in [2]; 0.0181 in experiment [3]; -0.141 in experiment [4]; -0.0202 in [5]; -0.541 in [6]. The z-score was -0.922 (inactive) in experiment [7]; 0.0715 in experiment [8]; 0.448 in experiment [9]; -0.715 (inactive) in experiment [10]; -0.635 in [11]; 0.021 (inactive) in experiment [12]. Also, the z-score in experiment [13] is -0.175 (inactive); in [15] it was 0.471 (inactive); in experiment [16], -0.304 (inactive); in experiment [17], -0.297 (inactive); in experiment [18] it was -1.31 (inactive); in experiment [19], -0.413. In addition, the composite z-score in experiment [14] was -0.0528 (inactive); in experiment [20] it was -0.214.

With `COc1ccc(COC(=O)NN=C2C[C@@H](O)[C@@H](O)[C@@H]3[C@@H]4C(=O)N(C5CCCCC5)C(=O)[C@@H]4CC[C@@H]23)cc1`, the z-score in experiment [1] was 0.0391; in [2] it was 1.11; in [3], 0.494; in [4] it was 0.419; in experiment [5], 0.3; in [6], -0.0284. In addition, the z-score was -0.297 (inactive) in experiment [7]; -0.375 in experiment [8]; -0.269 in [9]; -0.533 (inactive) in experiment [10]; -0.578 in experiment [11]; -1.29 (inactive) in experiment [12]. Further, the z-score in experiment [13] was -0.489 (inactive); in [15] it was -0.118 (inactive); in experiment [16], -0.286 (inactive); in [17] it was -0.697 (inactive); in [18], -0.437 (inactive); in experiment [19], -0.481. The composite z-score in experiment [14] is -1.39 (inactive); in [20] it was 0.0225.

With `COc1cccc([C@H](O)Cn2cc(-c3ccc(CON=C(C)C)cc3)nn2)c1`, the z-score was 0.445 in experiment [1]; -0.374 in experiment [2]; 0.206 in experiment [3]; 1.22 in experiment [4]; 0.157 in experiment [5]; -0.803 in [6]. The z-score was 0.706 (inactive) in experiment [7]; -0.0682 in [8]; -0.544 in experiment [9]; -0.409 (inactive) in experiment [10]; -0.262 in [11]; -0.377 (inactive) in experiment [12]. For the same compound, the z-score in experiment [13] was -0.307 (inactive); in experiment [15], 0.475 (inactive); in [16] it was -0.47 (inactive); in [17], 0.419 (inactive); in experiment [18], 0.291 (inactive); in [19], -0.0501. For the same compound, the composite z-score in experiment [14] was -0.217 (inactive); in experiment [20] it was -0.167.

For `COc1ccc(O[C@H]2C=C[C@@H](c3ccccc3)O[C@@H]2COC(=O)NCc2cccc3ccccc23)cc1`, the z-score was 0.152 in experiment [1]; 0.0831 in experiment [2]; -0.833 in experiment [3]; -1.23 in experiment [4]; -0.0376 in experiment [5]; 0.194 in experiment [6]. The z-score in experiment [7] is -0.351 (inactive); in experiment [8] it was 0.396; in experiment [9] it was -0.225; in experiment [10], 0.618 (inactive); in experiment [11], -0.556; in [12], 0.476 (inactive). For the same compound, the z-score in [13] is -0.079 (inactive); in [15], 0.79 (inactive); in experiment [16], 0.846 (inactive); in [17], -0.424 (inactive); in [18], -0.257 (inactive); in experiment [19], 0.283. Besides, the results for the composite z-score in experiment [14] and in experiment [20] were -0.0459 (inactive) and -0.0448, respectively.

In the case of `CCOC(=O)CCN1C(=O)[C@H]2[C@H]3[C@H](O)[C@H](O)CC(=O)[C@@H]3CC[C@H]2C1=O`, the z-score in [1] was -0.856; in [2], 0.314; in experiment [3] it was -0.0609; in [4], -0.885; in experiment [5] it was 0.456; in experiment [6], -0.385. The z-score in experiment [7] was -0.368 (inactive); in experiment [8] it was -0.798; in experiment [9], 0.325; in experiment [10], 0.699 (inactive); in [11] it was 1.09; in experiment [12], -0.375 (inactive). Besides, the z-score was 0.344 (inactive) in experiment [13]; -0.708 (inactive) in experiment [15]; -0.405 (inactive) in experiment [16]; -0.512 (inactive) in experiment [17]; -0.897 (inactive) in [18]; 0.651 in experiment [19]. Besides, the composite z-score was 0.462 (inactive) in experiment [14] and 0.0408 in experiment [20].

As for `CO[C@@H]1COC(=O)[C@H](CCSC)NC(=O)CC=C[C@@H](C)COC(=O)[C@@H]2CCCN2C(=O)CC=C[C@H]1C`, the z-score in experiment [1] was -0.25; in experiment [2], -0.094; in [3], 0.182; in experiment [4], 0.105; in [5] it was 0.339; in [6], 0.754. The z-score is 0.579 (inactive) in experiment [7]; -0.79 in [8]; 0.326 in experiment [9]; 0.285 (inactive) in [10]; 0.64 in [11]; -0.691 (inactive) in experiment [12]. Besides, the z-score in [13] was 0.89 (inactive); in experiment [15], -0.92 (inactive); in [16], -0.572 (inactive); in experiment [17], -0.0629 (inactive); in experiment [18] it was -0.733 (inactive); in experiment [19] it was 0.652. The values for the composite z-score in [14] and in experiment [20] were -0.0517 (inactive) and -0.0277, respectively.

Consider `CC(C)=CCCC(C)=CCON=C1C[C@@H](O)[C@@H](O)[C@@H]2[C@@H]3C(=O)N(Cc4ccc5c(c4)OCO5)C(=O)[C@@H]3CC[C@@H]12`, for which the z-score in experiment [1] was -0.0221; in experiment [2], 0.603; in experiment [3], -0.53; in experiment [4], -0.788; in experiment [5], -0.327; in experiment [6], -0.0991. Further, the z-score in experiment [7] was 0.581 (inactive); in [8] it was 0.0988; in [9], -0.909; in experiment [10] it was 0.25 (inactive); in experiment [11] it was 0.542; in experiment [12], -0.872 (inactive). In addition, the z-score in experiment [13] was 0.411 (inactive); in [15] it was -0.437 (inactive); in experiment [16], 0.268 (inactive); in experiment [17], 0.499 (inactive); in experiment [18], -0.588 (inactive); in experiment [19], 0.354. In addition, the composite z-score is -0.396 (inactive) in experiment [14] and -0.17 in experiment [20].

These data come from PubChem BioAssay.
